Among the data in PubChem BioAssay (EPA / NIEHS) are outcome and AC50 values, retold here.

Inconclusive results are not listed. Activity calls are given as the source filed them. Rule for the calls: active = hit-call score of the fitted dose curve at least 0.9, where 1 is the maximum; inconclusive = response in the unintended direction; inactive = score below 0.9.

Chain of Glucocorticoid receptor (Homo sapiens) (P04150 whole entry, looked up): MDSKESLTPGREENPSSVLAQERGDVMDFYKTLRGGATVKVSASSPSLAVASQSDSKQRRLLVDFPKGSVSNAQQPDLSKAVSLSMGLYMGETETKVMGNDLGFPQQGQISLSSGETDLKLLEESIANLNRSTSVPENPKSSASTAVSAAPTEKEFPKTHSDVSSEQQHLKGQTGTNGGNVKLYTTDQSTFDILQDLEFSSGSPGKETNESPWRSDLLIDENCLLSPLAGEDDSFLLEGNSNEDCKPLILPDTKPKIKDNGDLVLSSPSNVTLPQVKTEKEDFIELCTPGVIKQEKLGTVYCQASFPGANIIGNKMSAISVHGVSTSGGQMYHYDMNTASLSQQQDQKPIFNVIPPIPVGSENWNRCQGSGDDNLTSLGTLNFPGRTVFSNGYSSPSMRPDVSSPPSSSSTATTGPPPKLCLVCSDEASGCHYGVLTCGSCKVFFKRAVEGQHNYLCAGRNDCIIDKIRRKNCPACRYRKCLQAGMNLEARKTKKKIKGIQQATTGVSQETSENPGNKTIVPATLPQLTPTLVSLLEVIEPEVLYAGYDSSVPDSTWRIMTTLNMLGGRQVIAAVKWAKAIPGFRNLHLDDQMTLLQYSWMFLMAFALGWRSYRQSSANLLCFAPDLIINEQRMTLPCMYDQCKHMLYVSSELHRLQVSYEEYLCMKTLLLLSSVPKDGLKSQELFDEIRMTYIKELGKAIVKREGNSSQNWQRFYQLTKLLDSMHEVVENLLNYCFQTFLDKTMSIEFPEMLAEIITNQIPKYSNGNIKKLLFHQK

The assay has as its target Glucocorticoid receptor (Homo sapiens) (UniProt P04150). The assay is described as follows: ATG_GR_TRANS: Attagene TRANS-FACTORIAL HepG2 Assay for human Glucocorticoid Receptor (GR) (AID 2282978).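 Note: activators score as hits since higher reporter transcript over DMSO is fitted.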 Conditions: HepG2 Attagene TRANS GR reporter, mRNA transcription. As to the method:
ATG_TRANS is a cell-based, multiplexed-readout assay that uses HepG2, a human liver cell line, with measurements taken at 24 hours after chemical dosing in a 24-well plate.ATG_GR_TRANS is one of 30 assay component(s) measured or calculated from the ATG_TRANS assay. It is designed to make measurements of mRNA induction, a form of inducible reporter, as detected with fluorescence intensity signals by Reverse transcription polymerase chain reaction (RT-PCR) and Capillary electrophoresis technology.Data from the assay component ATG_GR_TRANS was analyzed into 1 assay endpoint. This assay endpoint, ATG_GR_TRANS, was analyzed in the positive analysis fitting direction relative to DMSO as the negative control and baseline of activity. Using a type of inducible reporter, measures of mRNA for gain-of-signal activity can be used to understand the reporter gene at the transcription factor-level as they relate to the gene NR3C1. Furthermore, this assay endpoint can be referred to as a primary readout, because this assay has produced multiple assay endpoints where this one serves a reporter gene function. To generalize the intended target to other relatable targets, this assay endpoint is annotated to the nuclear receptor intended target family, where the subfamily is steroidal.
Human liver HepG2 cells are transiently transfected with multiple reporter transcription units (MRTUs) in 6-well plates using FuGene 6 reagent (Roche; 3 ml FuGene/1 mg DNA). The MRTU constructs are regulated by a cis-regulating element (promoter). […] A major difference between the CIS and TRANS system is that in CIS activities of endogenous TFs are measured, whereas the TRANS assay evaluates changes in activities of exogenous, chimeric NR-Gal4 proteins. […] At the end of 24 hour incubation, total RNA was isolated using TriZol reagent (Invitrogen). The isolated RNA is then reverse-transcribed using oligo(dT) primer and Mo-MLV reverse transcriptase (Invitrogen) with DNAse I (Ambion) treatment for 30 min. The one-tenth of the produced cDNA was amplified by PCR using Taq DNA polymerase (Invitrogen) and two reporter sequence-specific primers. The PCR products were fluorescently labeled by primer extension with 6-arboxyfluorescein (6-FAM) 5'-labeled reporter sequence-specific primer (2 min at 95 C, 20 s at 68 C and 10 min at 72 C) and these products were digested with 5U of HpaI (New England Biolabs) for 2h at 37 C. The fragments were purified using Qiaquick PCR columns (Qiagen), analyzed on an ABI 3130xL genetic analyzer (Applied Biosystems) with peak positions identified by using a set of X-rhodamine (ROX)-labeled MapMarker1000 molecular weight standards (BioVentures). The raw capillary electrophoresis data was processed using Attagraph software (Attagene).
As for `O=C(Nc1ccc(Cl)cc1)Nc1ccc(Cl)c(Cl)c1`, the call was inactive.

For `CC1=CC(=O)/C(=C(/C)O)C(=O)O1`, the outcome was inactive.

Regarding `CN1C(=O)N(c2ccccc2Br)Cc2cnc(Nc3ccc4c(c3)OCC(CO)O4)nc21` (stereo not given), the result was inactive.

In the case of `NC(=O)c1nc(-c2cccc(-c3cc(F)ccc3OCC(F)(F)C(F)(F)F)c2)n[nH]1`, the call was inactive.

As to `CCCCCCCCCCCC[N+](C)(C)C`, the call was inactive.

Take `c1ccc2n[nH]nc2c1`: the molecule was classed as inactive.

Consider `Cc1cn([C@H]2C[C@H](N=[N+]=[N-])[C@@H](CO)O2)c(=O)[nH]c1=O`, for which the molecule was called inactive.

On to `Cc1occc1C(=O)Nc1ccc(C(=O)N2CCC(F)(F)/C(=C\C(=O)N3CCC(N4CCCCC4)CC3)c3ccccc32)cc1`, for which the molecule was called inactive.

Consider `CCCCCCCCCC(=O)O`, for which the molecule was classed as inactive.

In the case of `COc1ccc2cc(S(=O)(=O)N[C@H](CC(=O)N[C@H](Cc3ccc(CN4[C@H](C)CCC[C@@H]4C)cc3)C(=O)N(C)C(C)C)c3ccc4c(c3)OCO4)ccc2c1`, the molecule was called inactive.

`O=C1O[C@H]([C@@H](O)CO)C(O)=C1O`: the call was inactive.

In the case of `COCC(C)OCC(C)OCC(C)O` (stereo not given), the molecule was called inactive.

Turning to `CCCCOC(=O)CC(CC(=O)OCCCC)(OC(C)=O)C(=O)OCCCC`, the molecule was called inactive.

Take `CC(C)(O)c1ccc(CNC(=O)c2cccnc2Oc2ccc3nonc3c2)cc1`: the AC50 (commonly the midpoint of the concentration-response curve, whichever way the signal moves) was 48.6 µM (active).

In the case of `CCCCCCCCOC(=O)c1cc(O)c(O)c(O)c1`, the result was inactive.

Consider `CC(=O)N1CCN(c2ccc(OC[C@H]3CO[C@](Cn4ccnc4)(c4ccc(Cl)cc4Cl)O3)cc2)CC1`, for which the call was inactive.

As for `CC(C)(C)c1cc(/C=C2\SC(N)=NC2=O)cc(C(C)(C)C)c1O`, the molecule was called inactive.

As for `Cc1oc2c(NC(=O)c3c(Cl)cccc3Cl)cccc2c1C(C)(C)O`, the call was inactive.

`COc1cc(C(=O)NC2CCN(C)CC2)ccc1Nc1ncc2c(n1)N(C1CCCC1)CC(F)(F)C(=O)N2C`: the result was inactive.

With `Clc1cc(Cl)c2c(c1)N=C1CCCCCN1C2`, the result was inactive.

For the molecule `CCCCOC(=O)c1ccc(O)cc1`, the outcome was inactive.

Regarding `Clc1ccccc1C(c1ccccc1)(c1ccccc1)n1ccnc1`, the outcome was inactive.

Consider `CC[C@@H]1C[C@H](N(Cc2cc(C(F)(F)F)cc(C(F)(F)F)c2)C(C)=O)c2cc(C(F)(F)F)ccc2N1C(=O)OC(C)C`, for which the AC50 is 100 µM (active).

Take `CN(C)C(=O)C1(N2CCCCC2)CCN(CC[C@@]2(c3ccc(Cl)c(Cl)c3)CN(C(=O)c3ccccc3)CCO2)CC1`: the molecule was called inactive.

As to `CCCCCCCCN(C)CCCCCCCC`, the call was inactive.

With `CCN(Cc1cccnc1)C(=O)c1cccc(Cl)c1[C@]1(C)C(=O)N(Cc2ccc(OC)cc2OC)c2ccc(Cl)cc21`, the call was inactive.

For the molecule `c1ccc(C[n+]2cccc3ccccc32)cc1`, the molecule was called inactive.

For `CC(O)CC(C)(C)O` (stereo not given), the outcome was inactive.

For `Cc1ccc2oc(CN(Cc3ccccc3)C(=O)Nc3c(F)cc(F)cc3F)c(-c3ccc(Cl)cc3)c2c1`, the molecule was classed as inactive.

With `CCCCCCCC[Si](OCC)(OCC)OCC`, the molecule was called inactive.

Turning to `O=CCCCC=O`, the molecule was called inactive.

Consider `C[C@]12CC[C@@H]3c4ccc(O)cc4CC[C@H]3[C@@H]1CC[C@H]2O`, for which the call was inactive.

As to `CCN(CC)C(=O)c1cc(S(=O)(=O)Cc2ccccc2)c(N2CCC(c3ccccc3)CC2)cc1N(CC)CCN(C)C`, the call was inactive.

Take `Oc1ccc2ccccc2c1`: the molecule was called inactive.

In the case of `CC/C(=C(/CC)c1ccc(O)cc1)c1ccc(O)cc1`, the call was inactive.

Turning to `Cc1c2ccccc2c(C)c2c1ccc1ccccc12`, the result was inactive.

On to `Cc1cc(F)ccc1-c1cc(N2CC[C@@H](O)[C@H]2CO)ncc1N(C)C(=O)C(C)(C)c1cc(C(F)(F)F)cc(C(F)(F)F)c1`, for which the molecule was called inactive.

On to `CCO[Si](CCCNC(N)=O)(OCC)OCC`, for which the outcome was inactive.

As to `CN(C[C@@H](CC[N+]12CCC(C3CCCCC3)(CC1)CC2)c1ccc(Cl)c(Cl)c1)C(=O)c1cc(C(F)(F)F)cc(C(F)(F)F)c1`, the result was inactive.

As to `Cc1cc2c(cc1C(F)(F)F)N(C(=O)Nc1ccc(Oc3cccnc3C)nc1)CC2`, the result was inactive.
